JMJD2A Tudor: qHTS Assay for Inhibitors of JMJD2A-Tudor Domain | 390,000 tested, 4.4% active | Lysine-specific demethylase 4A (Homo sapiens), O75164 | Potency, µM (titrated, usually from 114 µM), inactives show at the highest dose activity change, negative = inhibition, hits mostly inhibitors | AlphaScreen JMJD2A-Tudor / H3K4me3 peptide binding; also: % is scaled to controls: 0 for no effect and ±100 for the full control effect; nearly all actives have a fitted effect of over 50% in size
G9a inh: qHTS Assay for Inhibitors of Histone Lysine Methyltransferase G9a; Histone-lysine N-methyltransferase EHMT2 (Homo sapiens), Q96KQ7; G9a H3K9 monomethylation, AlphaScreen, 2 h; Potency, µM (series often up to 102 µM), for inactives: at the highest dose activity, negative = inhibition, most hits filed as inhibitors; 350,000 tested, 8.8% active; AID 504332, 2011; also: % is scaled to controls: 0 for no effect and ±100 for the full control effect; nearly all actives have a fitted effect of over 75% in size
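Using a bead-based AlphaScreen, monomethylated H3K9 product from 2 h room-temperature reactions (G9a 20 nM, peptide 500 nM, SAM 20 uM) was detected with 0.5 ug/mL rabbit anti-H3K9me1 antibody.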
12-LOX inh: Primary qHTS assay for inhibitors of human arachidonate 12S-lipoxygenase (ALOX12): Round 2; Polyunsaturated fatty acid lipoxygenase ALOX12 (Homo sapiens), P18054; purified 12hLO, xylenol orange hydroperoxide absorbance; Potency, µM (titrated, usually from 108 µM), without a hit: at the highest dose activity change, negative = inhibition, actives largely listed as inhibitors; 580,000 tested, 1.1% active; AID 1671190, 2021; also: % is scaled to controls: 0 for no effect and ±100 for the full control effect
Target sequence (P18054 whole entry, looked up): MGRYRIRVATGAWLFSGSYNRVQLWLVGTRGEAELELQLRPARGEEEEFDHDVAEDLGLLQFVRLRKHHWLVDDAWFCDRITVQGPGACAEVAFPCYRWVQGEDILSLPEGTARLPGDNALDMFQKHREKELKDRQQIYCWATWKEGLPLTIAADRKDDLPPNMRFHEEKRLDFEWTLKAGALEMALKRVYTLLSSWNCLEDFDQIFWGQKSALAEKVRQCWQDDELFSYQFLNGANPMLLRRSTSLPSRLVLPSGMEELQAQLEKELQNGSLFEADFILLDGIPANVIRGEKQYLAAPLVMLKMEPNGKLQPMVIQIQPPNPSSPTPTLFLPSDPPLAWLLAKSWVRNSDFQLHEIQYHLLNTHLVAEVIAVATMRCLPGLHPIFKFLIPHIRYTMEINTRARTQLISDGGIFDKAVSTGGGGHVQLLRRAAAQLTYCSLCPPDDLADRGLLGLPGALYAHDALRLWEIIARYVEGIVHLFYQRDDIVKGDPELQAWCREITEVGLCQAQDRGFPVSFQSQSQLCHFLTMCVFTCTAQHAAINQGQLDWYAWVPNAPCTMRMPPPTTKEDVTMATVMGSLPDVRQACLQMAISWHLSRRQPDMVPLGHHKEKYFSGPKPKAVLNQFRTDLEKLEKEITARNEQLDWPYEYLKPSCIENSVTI
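Hydroperoxide product was detected by ferrous iron/xylenol orange as the 573 to 405 nm absorbance ratio. Arachidonic acid at 40 uM (final) was turned over for 30 min at room temperature by 150 nM human 12hLO, pH 7.0 Hepes buffer, after 15 min compound preincubation.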
Sfp inh: qHTS Assay for Inhibitors of Bacillus subtilis Sfp phosphopantetheinyl transferase (PPTase); 4'-phosphopantetheinyl transferase ffp (Bacillus subtilis), Q9F4F7; Biochemical Sfp PPTase activity, qHTS; Potency, µM, for inactives: largest response in the series, negative = inhibition, usual class: inhibitors; 310,000 tested, 3.5% active;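 also: the enzyme is Sfp with the accession as filed and its product quenches rhodamine fluorescence; 0% = enzyme reaction without inhibitor and -100% = no enzyme wells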
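With Hepes-Na pH 7.6 buffer containing 10 mM MgCl2, Sfp (15 nM) modified BHQ-2-YbbR (12.5 uM) using rhodamine-CoA (5 uM). Two reads 30 minutes apart at 525/598 nm yielded each well's rate.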
HP1b chromo inh: HTS for Inhibitors of HP1-beta Chromodomain Interactions with Methylated Histone Tails; Chromobox protein homolog 1 (Homo sapiens), P83916; AlphaScreen HP1-beta / biotin-H3K9me3 peptide binding; 390,000 tested, 0.56% active; Potency, µM (highest dose often 114 µM), inactives show top-dose activity change, negative = inhibition, actives largely listed as inhibitors; also: nearly all actives have a fitted effect of over 70% in size
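AlphaScreen: HP1-beta (50 nM) preformed 30 min with biotin-H3(1-18)K9me3 peptide (50 nM) in PBS pH 7.4, 0.01% Tween-20. Compound added for 30 min at RT, then streptavidin donor/nickel chelate acceptor beads (10 ug/mL) for 30 min.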
BAZ2B block: qHTS Assay for Inhibitors of BAZ2B; Bromodomain adjacent to zinc finger domain protein 2B (Homo sapiens), Q9UIF8; AlphaScreen BAZ2B-H3K14Ac peptide displacement; Potency, µM (doses to about 114 µM), for the others: at the top dose activity change, negative = inhibition, actives largely listed as inhibitors; 360,000 tested, 4.4% active; AID 504333, 2011; also: % is scaled to controls: 0 for no effect and ±100 for the full control effect; nearly all actives have a fitted effect of over 60% in size
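Protein-peptide AlphaScreen: BAZ2B 50 nM, b-H3K14Ac 50 nM, 1x PBS pH 7.4 + 0.01% Tween-20. Preincubation 30 min RT; cpd 30 min RT (top 110 uM); beads 20 min RT, light-protected.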
Numbers without * were called inactive; i = inactive; ? = inconclusive; . = not tested or not shown; [ ] = remark or other dose. Most compounds without a hit are left out; they make up all but 8.7% or so of the library. Calls follow the shape of the dose curve; as a rule, active = well fitted curve in the direction sought with a large enough effect; inconclusive = small, poorly fitted or top-dose-only effect, or another doubt; inactive = no such curve, though single readings can be large; an effect the other way counts as inactive or inconclusive. Potency is read from the fitted curve at half-maximal effect.

SMILES	JMJD2A Tudor	G9a inh	12-LOX inh	Sfp inh	HP1b chromo inh	BAZ2B block
CC(C)C(C)(C#N)NC(=O)CSc1nc2scc(-c3ccco3)c2c(=O)n1-c1ccccc1 (stereo unspecified)	-3%[11.4 µM]	45µM*	?	7.9µM*	50%	-11%
CCCN(C)C(=O)c1cn2ccnc(-c3ccc(C)cc3)c2n1	.	.	48%	.	.	.
Cc1cc(/C=C2\NC(=S)N(C)C2=O)ccc1N1CCCC1	89µM*	3%	-21%	0%	22%	40µM*
CC1=C(C)CS(=O)N(S(=O)(=O)c2ccc(Cl)cc2)C1 (stereo unspecified)	-12%	2.2µM*	40µM*	3.5µM*	64%	2%
Cc1c(C(C)(C(=O)O)c2c(C)n(C)c3ccccc23)c2ccccc2n1C	.	56%[0.501 µM]	87%	2%	.	?
O=[N+]([O-])c1ccc(OCc2cccc(COc3ccc([N+](=O)[O-])cc3)n2)cc1	-7%[57.1 µM]	5%[59 µM]	-27%	?	30%	3%
Cc1ccc(C)c(-c2nn(-c3cc(N4CCN(CCO)CC4)ccc3[N+](=O)[O-])c(=O)c3ccccc23)c1	35µM*	40µM*	?	-26%	?	45µM*
C=C(CN(C)C)C(=O)c1cc(C)ccc1C	89µM*	.	?	.	35µM*	.
COC(=O)Nc1ccc(CNC(=O)c2ccc(C)cc2)cc1	.	.	-4%	.	.	.
CC(=O)NC(NC(C)=O)C(Cl)Cl	.	.	-7%	.	.	.
C/C(=N\NS(=O)(=O)c1ccc(Cl)c([N+](=O)[O-])c1)c1cc2ccccc2o1	?	?	?	-2%	-9%	?
C/C(CC1(O)/C(=N/O)CCc2nonc21)=N\O (stereo unspecified)	16µM*	40µM*	?	11%	15%	4%
CCOc1ccc(S(=O)(=O)NCC(c2ccc(N(C)C)cc2)N2CCCC2)cc1 (stereo unspecified)	?	20µM*	-16%	.	-9%	35µM*
O=C(c1ccco1)N1CCN(C(c2ccc(F)cc2)c2nnnn2Cc2cccs2)CC1 (stereo unspecified)	-35%	?	?	-18%	17%	?
O=C(Cc1nn[nH]n1)NCc1ccccc1Cl	-7%	-6%[12.7 µM]	261%	10%	30%	50µM*
COc1ccc(CCN2C(=O)C=CC2=O)cc1OC	32µM*	.	-12%	.	?	.
CCc1ccc(OCC2c3cc(OC)c(OC)cc3CCN2C(=S)NC)cc1 (stereo unspecified)	?	?	11%	17%	-22%	?
CSc1ccc(CNc2cccc(C(=O)O)c2C)cc1	.	.	32%	.	.	.
Cc1ccc(C)c(NC(=O)CCC2CCCC2)c1	.	.	-26%	.	.	.
O=C(c1cc2c(s1)CCCC2)N1CCN(C(=O)C2CCCO2)CC1 (stereo unspecified)	-5%	16µM*	-7%	0%	10%	6%
c1coc(-c2cc(CSc3nnc(-c4ccncc4)o3)no2)c1	.	.	-49%	.	.	.
CCn1c(-c2cc(-c3cccc(OC)c3)nc3ccccc23)n[nH]c1=S	-36%	1.1µM*	?	?	-2%	?
COc1ccc(/C=C2/CCCC(C(=O)C(F)(F)F)=C2O)cc1OC	-16%	.	-12%	?	39%	-14%
COc1ccc(NC(=O)c2ccc(CN3CCN(c4ccccc4)CC3)cc2)cc1	1%	?	7%	-5%	16%	10%
CN1CCC(NC(=O)C2CCCN(S(C)(=O)=O)CCC(=O)NCC2)CC1 (stereo unspecified)	.	.	18%	.	.	.
SMILES	JMJD2A Tudor	G9a inh	12-LOX inh	Sfp inh	HP1b chromo inh	BAZ2B block
CC(NC(=O)c1ccc(-c2ccco2)cc1)c1ccccc1 (stereo unspecified)	.	.	13µM*	.	.	.
C=CCn1c(O)c(N=NC(=S)Nc2cccc(C)c2)c2ccccc21	8.9µM*	14µM*	-24%	-10%	?	3.2µM*
O=C(c1nc2sccn2c1Br)N1CCCC1	.	.	-1%[176 µM]	.	.	.
C=C1c2ccccc2NC(=O)N1c1ccc(C)cc1	-20%	8.9µM*	0%	0%	19%	5%
Cc1ccc(C(C)NC(=O)Cc2c(C)[nH]c3ccccc23)o1 (stereo unspecified)	.	.	-22%	.	.	.
CCN(CC)c1ccc(C=Nc2ccc(Nc3ccccc3)cc2)cc1	.	.	20µM*	.	.	.
Cc1ccc(C(=O)N[C@H]2CO[C@H]3[C@@H]2OC[C@@H]3n2cc(CN(C)Cc3ccccc3)nn2)cc1	.	.	6%	.	.	.
Cc1ccccc1C(=O)OCC1CCC[N+]2(C)CCCCC12 (stereo unspecified)	.	.	28µM*	.	.	.
Cc1cc(C(C)(C)C)cc(C)c1S(=O)(=O)N1CCN(Cc2nc3ccccc3c(=O)[nH]2)CC1	.	.	-12%	.	.	.
OCCC1CN(Cc2cc(F)cc(F)c2)CCN1Cc1cccs1 (stereo unspecified)	.	.	19%	.	.	.
Cc1sc2nc(CN3CCOCC3)nc(NCCc3ccccc3)c2c1C	?	-2%	-11%	3%	-3%	-33%
O=[N+]([O-])c1ccc(CSc2nnc(Cc3ccccc3)n2-c2ccc(F)cc2)cc1	-34%	-13%[59 µM]	?	15%	3%	?
NC(N)=NS(=O)(=O)c1ccc(NC(=S)NC(=O)c2ccncc2)cc1	-27%	-17%[59 µM]	-19%	50µM*	?	3%
CCN(CC)S(=O)(=O)c1ccc2c(c1)[nH]c(=S)n2CC	-16%	7.9µM*	-27%	56µM*	-4%	.
Cn1c(CNC(=O)Cn2nc3c(cc2=O)CCCCC3)nc2ccccc21	.	.	3%	.	.	.
CC(C)CC(=O)N1CCOc2ccc(CN3CCc4ccccc4C3)cc2C1	.	.	127%	.	.	.
CCN(CC)c1cccc(OCC(=O)N2c3ccccc3CC2C)c1 (stereo unspecified)	?	10µM*	?	.	-15%	?
CCc1ccc(NC(=O)c2ccc3c(Cl)c4c(nc3c2)CCC4)cc1	.	.	-38%	.	.	.
Cc1nc(C(=O)NNC(=O)c2ccc(Cl)cc2)cs1	-10%	?	22%	-3%	24%	1%
O=C(N/N=C/c1ccccc1C(=O)O)c1cccc(S(=O)(=O)Nc2cc(Cl)ccc2Cl)c1	-11%	-2%[59 µM]	-30%	10%	4%	-12%
COCCc1nc(CNC(=O)C2CCCN(C(=O)N(C)C)C2)no1 (stereo unspecified)	.	.	23%	.	.	.

Compound activity: PubChem, National Center for Advancing Translational Sciences (NCATS)
